Laboratory results: ChEMBL document CHEMBL4296182, “CO-ADD screening of NIH NCI Diversity Set V”
For part of these data: Measured potencies and affinities stand elsewhere.

Tests used:
Staphylococcus aureus = test: Antibacterial activity against Staphylococcus aureus MRSA ATCC 43300 (CO-ADD:GP_020); MIC in CAMBH media using NBS plates, by Resazurin F(560/590); type: functional; settings: Concentration 20 uM, ASSAY_TEST Inhibition of Bacterial Growth, detection method Resazurin, Fluorescence (ex560/em590), MEDIA CAMHB, plate type 384well, CORNING #3640, time 18 hr
Acinetobacter baumannii = test: Antibacterial activity against Acinetobacter baumannii ATCC 19606 (CO-ADD:GN_034); MIC in CAMBH media using NBS plates, by Resazurin F(560/590); type: functional; settings: Concentration 20 uM, ASSAY_TEST Inhibition of Bacterial Growth, detection method Resazurin, Fluorescence (ex560/em590), MEDIA CAMHB, plate type 384well, CORNING #3640, time 18 hr
Escherichia coli = test: Antibacterial activity against Escherichia coli ATCC 25922 (CO-ADD:GN_001); MIC in CAMBH media using NBS plates, by Resazurin F(560/590); type: functional; settings: Concentration 20 uM, ASSAY_TEST Inhibition of Bacterial Growth, detection method Resazurin, Fluorescence (ex560/em590), MEDIA CAMHB, plate type 384well, CORNING #3640, time 18 hr
Klebsiella pneumoniae = settings: Concentration 20 uM; ASSAY_TEST Inhibition of Bacterial Growth; detection method Absorption (OD600); MEDIA CAMHB; plate type 384well; NBS; CORNING #3640; time 18 hr
Candida albicans = settings: 20 µM
Cryptococcus neoformans = settings: Concentration 20 uM; ASSAY_TEST Inhibition of Fungal Growth; detection method Resazurin; Absorption (OD600-OD570); plate type 384well; NBS; CORNING #3640

Structure (SMILES)	Inhibition (Staphylococcus aureus) [%]	Inhibition (Acinetobacter baumannii) [%]	Inhibition (Escherichia coli) [%]	Inhibition (Klebsiella pneumoniae) [%]	Inhibition (Candida albicans) [%]	Inhibition (Cryptococcus neoformans) [%]
O=C(NC1CCCCC1)c1cc2ccccc2cc1O	11.46	7.31	4.75	14.67	0.86	-3.07
Cn1c(=O)c2c(nc(Oc3ccccc3)n2C)n(C)c1=O	7.55	11.19	-2.76	19.27	7.25	-3.63
O=S(=O)(O)c1ccc2c(c1)C(C(Cl)(Cl)Cl)OC(C(Cl)(Cl)Cl)O2 (stereo unspecified)	10.71	-8.34	18.82	1.9	-0.48	-7.32
CCc1nc(NC(C)(C)C)c2cnn(-c3ccccc3)c2n1	6.25	2.78	2.08	23.15	15.4	-0.88
Cc1ccc(-c2cc(C(=O)O)c3ccccc3n2)c(C)c1	11.92	8.6	-3.13	18.95	8.35	-6
Cn1c(=O)c2c(nc(N3CCCCC3)n2C)n(C)c1=O	9.93	4.85	2.17	8.3	4.05	-7.82
CC1=CC(=C2C=CC(=O)C=C2)C=C(C)N1C	0.37	-6.52	4.86	-4.58	4.83	-12.1
CCOC(=O)c1cnn2c(SC)ncnc12	10.61	5.37	-2.6	12.61	5.51	-8.81
Oc1cc(-c2ccc(Cl)cc2)nc2ccccc12	0.37	13	-1.34	16.07	18.1	5.32
Nc1c(Cl)cc(S(N)(=O)=O)cc1S(N)(=O)=O	4.27	9.37	1.27	26.17	17.5	-1.7
O=C1c2ccccc2C(=O)C1c1ccccn1	-5.11	-11.28	2.88	6.77	5.19	-6.9
CCOC(=O)Nc1ccc(C(=O)/C=C/c2ccccc2)cc1	8.55	3.76	-2.1	17.43	6.26	-5.25
O=C(O)CCc1cccnc1	18.41	-3.93	16.49	14.5	1.32	-2.51
CC(C)Cc1nnc(N)s1	5.28	-16.63	6.53	28.97	1.43	-13.23
Nc1nc2c[nH]c(N)nc-2n1	-4.21	2.13	5.84	7.49	3.2	-2.1
C#C[C@]1(O)CC[C@H]2[C@@H]3CCC4=Cc5oncc5C[C@]4(C)[C@H]3CC[C@@]21C [DANAZOL]	-10.91	2.93	12.68	6.03	0.72	-10.04
Cc1cc(=O)oc2cc(OS(C)(=O)=O)ccc12	-6.24	-3.66	13.01	7.19	0.46	-11.39
Oc1cc(-n2cccn2)c(O)cc1-n1cccn1	6.47	8.87	-3.84	16.86	25.5	-4.6
CCN(CC)CCN1C(=O)c2cccc3cc(N)cc(c23)C1=O	-0.77	7.97	10.46	12.53	-0.17	-5.58
CCC1(CC)C(=O)NC(=S)N=C1N	2.67	-4.28	12.79	14.22	7.8	-2.67
OC1COC(OCc2ccccc2)C(O)C1O (stereo unspecified)	21	-10.71	8.16	4.56	0.34	-6.82
N#C/N=C/N1CC=C(c2ccc(Cl)cc2)CC1	11.33	10.12	1.23	20.23	8.73	-3.92
OCC(O)C1OCOC(C(O)CO)C1O (stereo unspecified)	14.61	-8.42	9.4	8.21	0.45	-5.49
CCOC(=O)/C(C#N)=C/c1cccc(C)c1	35.48	11.54	20.45	6.23	19.3	-0.16
C[C@]12CC[C@H](O)CC1=CC[C@@H]1[C@@H]2CC[C@]2(C)c3n[nH]cc3C[C@@H]12	17.35	7.15	13.22	4.71	-0.24	-13.74
Cn1c(=O)c2nc(SCc3ccccn3)[nH]c2n(C)c1=S	8.4	9.84	-0.48	14.94	0.94	-2.39
